Screens: PubChem BioAssay, National Center for Advancing Translational Sciences (NCATS)
In the library only some 8.9% were active in any assay of this set; here they are far more common.
HPGD block – HPGD (human) dehydrogenase inhibition; purified HPGD, NADH fluorescence kinetic, PGE2 substrate; P15428; 150,000 tested, 4.3% active; Potency, µM, inactives show at the top dose activity change, negative = inhibition, most hits filed as inhibitors; AID 894; active means well fitted inhibition curve with a large enough effect, not every such curve was filed as active; inconclusive means small, poorly fitted or top-dose-only effect, or another doubt; inactive means no such curve, though single readings can be large or run the other way; further: potency means the concentration at half of the fitted maximal effect
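NADH formation kinetics: reaction with 30 uM PGE2 and 1 mM NAD+ (final), 20 nM enzyme, Tris-HCl pH 8 with Tween 20, after 15 min compound preincubation at room temperature. Fluorescence change, last versus first of five reads.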
ALDH1A1 block – inhibitors of human aldehyde dehydrogenase 1A1. P00352. Purified ALDH1A1, NADH fluorescence, propionaldehyde substrate. Potency, µM (highest dose often 75.3 µM), without a hit: top-dose activity, negative = inhibition, usual class: inhibitors. 220,000 tested, 7.3% active. AID 1030; active means well fitted inhibition curve with a large enough effect, not every such curve was filed as active; inconclusive means small, poorly fitted or top-dose-only effect, or another doubt; inactive means no such curve, though single readings can be large or run the other way;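 further: potency means the concentration at half of the fitted maximal effect; plate controls were no enzyme wells and a reference inhibitor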
Target sequence (P00352 whole entry, looked up): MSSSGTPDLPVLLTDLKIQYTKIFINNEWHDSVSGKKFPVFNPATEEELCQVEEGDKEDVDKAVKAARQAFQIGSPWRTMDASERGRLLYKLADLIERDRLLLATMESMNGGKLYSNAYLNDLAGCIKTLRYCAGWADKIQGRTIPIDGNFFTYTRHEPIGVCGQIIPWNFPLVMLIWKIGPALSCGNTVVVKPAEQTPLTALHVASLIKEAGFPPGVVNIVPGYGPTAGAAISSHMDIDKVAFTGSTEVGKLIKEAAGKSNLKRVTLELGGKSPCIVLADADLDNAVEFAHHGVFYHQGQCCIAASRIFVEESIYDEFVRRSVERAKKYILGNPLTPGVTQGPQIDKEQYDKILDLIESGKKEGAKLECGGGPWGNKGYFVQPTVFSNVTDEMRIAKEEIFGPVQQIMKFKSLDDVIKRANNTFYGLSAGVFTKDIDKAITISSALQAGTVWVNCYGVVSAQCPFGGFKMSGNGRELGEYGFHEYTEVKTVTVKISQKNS
ALOX12 inhib – inhibitors of human 12-lipoxygenase (ALOX12); AID 1452; P18054; Potency, µM (series often up to 57.1 µM), without a hit: at the highest dose activity change, negative = inhibition, actives largely listed as inhibitors; 150,000 tested, 0.12% active; purified 12-hLO, xylenol orange hydroperoxide absorbance; further: potency means the concentration at half of the fitted maximal effect; nearly all actives have a fitted effect of over 55% in size
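Purified human 12hLO (150 nM final) was preincubated with compounds for 15 min at room temperature in 25 mM Hepes pH 7.0, 0.01% Triton X-100, then reacted with 40 uM arachidonic acid for 30 min. Hydroperoxide was detected with ferrous iron/xylenol orange.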
NPSR antag – blocks cAMP signaling of the human neuropeptide S receptor; AID 1461; 220,000 tested, 1% active; Q6W5P4; CHO-NPSR cells, cAMP TR-FRET, antagonist mode; Potency, µM (doses to about 38.3 µM), inactives show at the top dose activity change, negative = inhibition, hits mostly inhibitors; further: potency means the concentration at half of the fitted maximal effect; nearly all actives have a fitted effect of over 50% in size
IMPase Li cell – cell-permeable IMPase inhibitors with lithium potentiation | CHO-M1 cells, IP1 TR-FRET (IP-One), carbachol + lithium | Potency, µM (top dose mostly 59.4 µM), for the others: at the highest dose activity, negative = IMPase inhibition, actives largely listed as inhibitors | 210,000 tested, 0.35% active | AID 1457;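 further: IP1 builds up when IMPase is blocked and the TR-FRET signal falls; potency means the concentration at half of the fitted maximal effect; plate controls were basal vehicle for no effect and high inhibitor control for full effect; nearly all actives have a fitted effect of over 50% in size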
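CHO-M1, 2000 cells/well, 16–30 h culture; cpd + low Li+, 30 min 37C; lysis with d2-IP1/Eu-anti-IP1 Ab, 10 min RT; TR-FRET 665/620 ratio and 620 channel; AC50 via Hill.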
IMPase inh – cell-permeable inhibitors of inositol monophosphatase (IMPase). P97697. CHO-M1 cells, IP1 accumulation, HTRF TR-FRET ratio. 120,000 tested, under 10 active. inhibition (IP1 accumulation), % at 46.1 µM; active means well fitted curve in the direction sought with a large enough effect in the signal ratio, not every such curve was filed as active; inconclusive means small, poorly fitted or top-dose-only effect, or a change in a side signal; inactive means no such curve, though single readings can be large or run the other way; the % refers to the signal ratio;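 further: cells stimulated with carbachol in lithium chloride buffer; plate controls were DMSO basal wells for no effect and reference inhibitor wells for full effect; higher means more IMPase inhibition seen as more IP1 and lower FRET ratio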
Target sequence (P97697 whole entry, looked up): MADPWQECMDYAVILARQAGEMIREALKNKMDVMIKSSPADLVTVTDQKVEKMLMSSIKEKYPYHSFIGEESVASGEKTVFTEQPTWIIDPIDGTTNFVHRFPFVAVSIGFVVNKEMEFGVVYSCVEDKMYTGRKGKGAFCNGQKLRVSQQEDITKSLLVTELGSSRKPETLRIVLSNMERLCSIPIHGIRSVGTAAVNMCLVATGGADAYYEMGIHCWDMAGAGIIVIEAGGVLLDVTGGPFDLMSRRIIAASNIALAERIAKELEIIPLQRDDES
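In this qHTS, compounds (final up to 46 uM) act on CHO-M1 cells that are then activated through the M1 receptor with carbachol, in pH 7.4 buffer containing 50 mM LiCl, for 30 min. IP1 accumulation is quantified by the IP-One immunoassay.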
* = called active by the depositor; ? = inconclusive; . = no result given; ! = not confirmed by another sample; [ ] = dose if it differs, or a comment. Unless noted, the call rests on the fitted dose curve; in most records, active means well fitted curve in the direction sought with a large enough effect; inconclusive means small, poorly fitted or top-dose-only effect, or another doubt; inactive means no such curve, though single readings can be large; an effect the other way counts as inactive or inconclusive. Unless noted, on the % scale 0 is the no-effect control and ±100 the full control effect.

SMILES	HPGD block	ALDH1A1 block	ALOX12 inhib	NPSR antag	IMPase Li cell	IMPase inh
COC(=O)C1=NNC2C(=O)N(c3ccc(C)cc3)C(=O)C12 (stereo unspecified)	.	2%	.	15%	-11%	.
O=C(CSc1nc2ccc(Cl)cc2[nH]1)c1ccc2c(c1)OCO2	-16%	18µM*	-24%	-24%[46.1 µM]	5%[38.3 µM]	13
CCCN1C(=O)/C(=C/c2ccc(N3CCOCC3)cc2)NC1=S	.	6.3µM*	.	-30%	0%	.
C[C@@H](C(=O)Nc1ccc2ccccc2c1)[C@@H]1C[C@@]1(C)[C@@H](NC(=O)c1ccccc1)c1ccccc1	-15%	7%	0%	-9%	3%	.
COc1ccc(N2C(=O)[C@H]3CCC=C[C@H]3[C@@H]2c2ccccc2Br)cc1	-20%	7.1µM*	-2%[0.00818 µM]	.	10%	.
CC(=O)N1[C@H](Cc2ccccc2)C=C[C@]1(C)C(=O)NCc1ccc(C)o1	22µM*!	8%	-2%	16%	2%	.
COc1ccc(/C=N/N=C2\SC(CC(=O)O)C(=O)N2c2ccccc2)c(OC)c1 (stereo unspecified)	-18%	20µM*	1%	-16%	-8%	.
CCOC(=O)C1=C(C)C(c2ccc(OC)cc2)NC(=S)N1 (stereo unspecified)	-9%	2.2µM*	-6%	-10%[46.1 µM]	17%[38.3 µM]	3
Cc1c(C(=O)NC(=S)Nc2ccc3c4c(cccc24)CC3)cccc1[N+](=O)[O-]	-4%	?	-15%	-8%[46.1 µM]	6%[38.3 µM]	4
O=C(Nc1cc(C(=O)Nc2ccc(S(=O)(=O)O)cc2S(=O)(=O)O)cc(C(=O)Nc2ccc(S(=O)(=O)O)cc2S(=O)(=O)O)c1)Nc1cc(C(=O)Nc2ccc(S(=O)(=O)O)cc2S(=O)(=O)O)cc(C(=O)Nc2ccc(S(=O)(=O)O)cc2S(=O)(=O)O)c1	-8%	-3%	2%	-11%[46.1 µM]	-15%	-1
CCOCCCNC(=O)c1ccc2c(=O)n(CCCOCC)c(=S)[nH]c2c1	.	-13%	.	5%	-5%	.
O=C1NC(=O)/C(=C\c2cn(Cc3ccccc3F)c3ccccc23)N1	.	14µM*	.	-21%	5%	.
Cc1ccc(S(=O)(=O)n2nc(OC(=O)c3cccs3)cc2N)cc1	-12%	2µM*	-10%	-3%[46.1 µM]	17%[38.3 µM]	1
C=CCn1cnc2c(c1=O)c1nc3ccccc3nc1n2-c1ccccc1	?	?	8%	-12%[46.1 µM]	-1%[38.3 µM]	6
O=C(N/N=C/c1ccc(N2CCOCC2)o1)c1cccc([N+](=O)[O-])c1	-27%	18µM*	0%	-24%	16%	.
COc1ccc(Nc2ncnc3c2oc2ccccc23)cc1	?	?	-11%	-8%[7.67 µM]	-4%[38.3 µM]	0
CC1CCCCN1C(=O)c1cc(-c2ccc(Cl)c(Cl)c2)on1 (stereo unspecified)	4.5µM*	?	-14%	-22%[46.1 µM]	12%[38.3 µM]	6
CC(C)(C)NC(=O)NC(=O)CN1CCN(c2ccccc2)CC1	.	-4%	.	4%	-6%	.
C/C(=N/NC(=S)Nc1cccc(C)c1)c1cccc([N+](=O)[O-])c1	.	8.9µM*	.	-45%	2%	.
COc1ccc2c(c1)sc1nc(-c3ccccc3)cn12	-18%	-11%	-4%	17%[46.1 µM]	-2%[38.3 µM]	0
COc1ccc(NC(=O)Nc2ccc(OC)cc2)cc1	-5%	9%	-1%	-8%[46.1 µM]	28%[38.3 µM]	1
CCCCCCC(=O)Nc1ccc(C(=O)N2CCCC2)cc1	4µM*	?	-11%	-13%[46.1 µM]	12%[38.3 µM]	-7
C/C(Cl)=C/CSc1nnc2n(N)c(=O)c3ccccc3n12	-17%	?	2%	2%[46.1 µM]	10%[38.3 µM]	10
CCCCCC(=O)N/N=C/c1ccc([N+](=O)[O-])o1	.	.	.	-14%	.	.
C=CCOc1ccc(Br)cc1/C=N/O	4.5µM*	?	3%	-12%[46.1 µM]	-13%[38.3 µM]	3
SMILES	HPGD block	ALDH1A1 block	ALOX12 inhib	NPSR antag	IMPase Li cell	IMPase inh
CCCCNC(=O)/C(C#N)=C/c1ccc(C(=O)OC)cc1	.	-7%	.	27%	4%	.
COc1ccc(-c2nnc(SCC(=O)N3CCCCC3)o2)c(OC)c1	?	?	-11%	-1%[46.1 µM]	9%[38.3 µM]	5
O=C(Nc1c2c(nn1-c1ccccc1)CS(=O)C2)c1ccc(S(=O)(=O)N2CCOCC2)cc1 (stereo unspecified)	.	-5%	.	1%	11%	.
CCOc1cccc(CNc2ccc(O)cc2)c1OCc1ccc(Cl)cc1	-19%	2.2µM*	9%	?	30%[38.3 µM]	18
O=S(=O)(c1cccc(C(F)(F)F)c1)N(CCCN1CCOCC1)Cc1cccs1	-4%	13µM*	-1%	-30%[46.1 µM]	13%[38.3 µM]	7
COCCCn1c(-c2ccc(S(=O)(=O)N3CCOCC3)cc2)csc1=Nc1ccccc1	?	14µM*	4%	?	10µM*	-13
O=C(c1cccc(Br)c1)N1CCN(C(=O)N2CCCCC2)CC1	-1%	?	-6%	-9%[46.1 µM]	-2%	9
COC(=O)c1cc(Cl)c(NC(=O)/C=C/c2ccc(Cl)cc2)cc1OC	?	?	2%	-10%[46.1 µM]	13%	-3
CCOC(=O)N1CCN(C2CC(=O)N(c3ccc(C)cc3)C2=O)CC1 (stereo unspecified)	-1%	?	4%	-10%[46.1 µM]	17%[38.3 µM]	-1
C=C(C)COc1ccc(-c2[nH]ncc2-c2ccccc2OC)c(O)c1	-23%	25µM*	?	?	23%[38.3 µM]	12
CC1CN(C(=S)SCCN2Cc3ccccc3C2=O)CC(C)O1 (stereo unspecified)	-17%	-2%	3%	17%	-6%	10
NNC(=O)c1ccc(-c2ccccc2F)cc1	.	1.1µM*	.	-32%	.	.
C[C@](N)(Cc1ccc(O)c(O)c1)C(=O)O	?	5.6µM*!	-19%	-31%	0%	-4
COc1cccc(-c2nc3n(n2)C(c2ccc4c(c2)OCO4)C(C(N)=O)=C(C)N3)c1 (stereo unspecified)	-18%	23%	-1%	-12%[46.1 µM]	6%[38.3 µM]	3
COc1cccc(-c2cc(C(=O)N3C(C)CCCC3C)no2)c1 (stereo unspecified)	8.9µM*	?	0%	?	24%[38.3 µM]	6
O=[N+]([O-])c1nn(-c2ccc3c(c2)OCCO3)n(O)c1=NCc1ccc(F)cc1Cl	.	-1%	.	6%	-3%	.
CC(=O)Nc1ccc(NC(=O)C2CCN(C(=O)c3cccs3)CC2)cc1	.	13µM*	.	0%	-2%	.
COc1ccc(N=C2C(=O)N3c4c(cccc42)C(C)=CC3(C)C)cc1	-19%	2µM*	-1%	-47%	9%	4
CCCCOc1ccc(S(=O)(=O)NCc2csc(C)n2)cc1	-14%	8%	0%	0%[46.1 µM]	17%[38.3 µM]	7
N#Cc1cc2c(nc1SCc1ccncc1)CCC2	-22%	?	-15%	-21%[46.1 µM]	18%[38.3 µM]	-8
COc1cccc2c(=O)c(C(=O)NCc3cccs3)c[nH]c12	?	?	-12%	-22%[46.1 µM]	?	6
CCN(CC)S(=O)(=O)c1ccc(N2CCOCC2)c(NC(=O)c2cccc(C#N)c2)c1	.	-3%	.	-8%	0%	.
COc1cccc(OC)c1C(=O)NC(=S)Nc1ccc2oc(=O)ccc2c1	-8%	?	-1%	6%	-21%	7
